A selection: hits, their analogues and other compounds. The true share with any hit is near 22%.
CYP2C9 inhib: human CYP2C9 inhibition; inhibition, % at 5 µM; 96,000 compounds, 20% hits; CYP2C9 Supersomes, luciferin-H conversion, luminescence; P11712;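 active = blocking of liver enzyme CYP2C9 beyond about 50% at 5 µM, limit read from the data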
cytoskel mod: alters cytoskeleton assembly in HUVEC cells; HUVEC TNFa F-actin phalloidin imaging, high content; inhibition, % at 2 µM; 91,000 compounds, 0.18% hits;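 active = inhibition above the batch mean plus 3 SD and confirmed as a hit by visual image inspection, cut at about 30% in these data, passing the limit was not always enough; inconclusive = above the inhibition threshold but rejected on visual inspection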
E-sel TNF inh: blocks E-selectin expression induced by TNF alpha; HUVEC TNFa-induced E-selectin immunofluorescence, high content; inhibition, % at 2 µM; 120,000 compounds, 0.71% hits;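 active = inhibition above the batch mean plus 3 SD, and confirmed as a hit on visual image review, cut at about 43% in these data; inconclusive = passes the inhibition cutoff but fails visual image review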;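 also: 0% = TNF-stimulated DMSO wells and 100% = unstimulated control wells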
CYP2C19 activ: activators of human cytochrome P450 2C19; recombinant CYP2C19, luciferin-H EGE luminescence; active compounds read high; 0 = fully inhibited enzyme, 1 = untreated enzyme; P33261; activation factor at 5 µM; AID 1025; 96,000 tested, under 10 active;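 active = activation factor of at least 2 at 5 µM in the primary screen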;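 also: 0 = wells with 2.5 mM tranylcypromine and 1 = vehicle-only wells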
Target sequence (P33261 whole entry, looked up): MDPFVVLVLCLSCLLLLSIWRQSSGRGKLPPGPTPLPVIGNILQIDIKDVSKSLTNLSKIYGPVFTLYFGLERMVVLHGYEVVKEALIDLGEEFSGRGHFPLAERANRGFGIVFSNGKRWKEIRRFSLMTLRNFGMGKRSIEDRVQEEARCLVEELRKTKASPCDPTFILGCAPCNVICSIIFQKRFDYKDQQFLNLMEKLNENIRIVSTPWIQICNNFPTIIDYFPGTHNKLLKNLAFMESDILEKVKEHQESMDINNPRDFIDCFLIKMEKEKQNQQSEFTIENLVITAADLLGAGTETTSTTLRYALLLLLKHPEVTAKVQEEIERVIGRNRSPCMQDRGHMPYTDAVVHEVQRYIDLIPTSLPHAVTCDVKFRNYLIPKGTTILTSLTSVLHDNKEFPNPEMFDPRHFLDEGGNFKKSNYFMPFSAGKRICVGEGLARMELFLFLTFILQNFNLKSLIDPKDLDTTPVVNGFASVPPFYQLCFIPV
CYP2C9 activ: activators of human CYP2C9; P11712; activation factor at 5 µM; recombinant CYP2C9, luciferin-H conversion, luminescence; active compounds read high; factor 1 = untreated enzyme, 0 = blocked; 96,000 compounds, 1.4% hits;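 active = activation factor of 2 or more for CYP2C9 at a 5 µM dose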;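 also: 0 = sulfaphenazole-blocked wells and 1 = vehicle-only wells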
CYP2C19 inh: inhibitors of human CYP2C19 | P33261 | CYP2C19 Supersomes, luciferin-H EGE luminescence, 30 min | inhibition, % at 5 µM | 96,000 compounds, 21% hits | AID 778;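 active = CYP2C19 inhibition above a set limit at 5 µM in the primary screen, cut at about 50% in these data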;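 also: plate controls were negative control wells for no effect and 2.5 mM tranylcypromine positive control for full effect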
* = called active by the depositor; ? = inconclusive; / = no result shown.

SMILES | CYP2C9 inhib | cytoskel mod | E-sel TNF inh | CYP2C19 activ | CYP2C9 activ | CYP2C19 inh
CCn1c(CNc2ccc(Cl)cc2)nnc1SCC(=O)NCc1ccccc1 | 55* | -5 | -4 | 0.3 | 0.4 | 67*
CCCCC(=O)Nc1ncc(Br)s1 | 37 | -7 | 12 | 0.2 | 0.6 | 76*
O=C(NCCc1ccc(S(=O)(=O)N2CCCC2)cc1)c1cccs1 | 62* | 3 | -34 | 0.6 | 0.4 | 40
COC(=O)Cc1ccc(NC(=S)N2CCCC(C)C2)cc1 (stereo not drawn) | / | / | 21 | / | / | /
O=S(=O)(c1ccc(-c2ccccc2)cc1)N1CCOCC1 | -4 | -4 | 17 | 1.1 | 1 | -10
COc1ccc(C2C(C(C)=O)=C(C)N=c3s/c(=C/c4ccc5c(c4)OCO5)c(=O)n32)cc1 (stereo not drawn) | 16 | -3 | -2 | 0.9 | 0.8 | 8
CCC1(c2ccccc2)NC(=O)N(CC(=O)Nc2cccc(C#N)c2)C1=O (stereo not drawn) | 46 | 8 | / | 0.3 | 0.5 | 71*
CN(C)S(=O)(=O)c1cc(NC(=O)CSc2ncc(C(F)(F)F)cc2Cl)ccc1Cl | / | / | 2 | / | / | /
Oc1ccc(Cl)cc1-c1cc(-c2ccccc2)n[nH]1 | 14 | 17 | / | 0.5 | 0.9 | 51*
CCOC(=O)N1CCN(C(=O)C2CCCN(S(C)(=O)=O)C2)CC1 (stereo not drawn) | 9 | -44 | 7 | 1 | 0.9 | 1
COc1cc(N(C)C)c(NC(C)=O)cc1C(=O)O | 4 | -2 | -1 | 0.9 | 1 | 9
CSc1snc(SCC(N)=O)c1C#N | 3 | 10 | / | 1 | 1 | -1
Clc1ccc(/C=C/c2nc3ccccc3[nH]2)c(Cl)c1 | 14 | 13 | 12 | 0.7 | 0.9 | 32
COc1ccc(C(=O)/C(=C/c2cccs2)c2nc3ccccc3o2)cc1 | 69* | / | 12 | 0.7 | 0.3 | 26
CN1C(=O)c2cccc3c(S(=O)(=O)Nc4ccccn4)ccc1c23 | / | 18 | 5 | / | / | /
COc1ccc(N2CCN(C(=O)c3ccc(C)c(Cl)c3)CC2)cc1 | 2 | 25 | -2 | 0.7 | 1 | 27
Cc1sc2ncnc(N3CCCCC3C)c2c1C (stereo not drawn) | 47 | / | 17 | 0.2 | 0.5 | 79*
COc1ccccc1C(=O)Nc1c(C)n(C)n(-c2ccccc2)c1=O | -16 | -35 | 43 | 0.9 | 1.2 | 6
CCOC(=O)CCCCNCc1ccccc1 | / | / | 4 | / | / | /
COCCNC(=O)C(c1ccco1)N(C(=O)Cn1nnc2ccccc21)c1ccc(C)cc1C (stereo not drawn) | 9 | 3 | 27 | 0.8 | 0.9 | 20
COc1cc(C(C)=O)ccc1OCC(=O)c1cc(C)n(C2CC2)c1C | -32 | 14 | / | 0.4 | 1.3 | 58*
COc1ccc(CNC(=S)N/N=C/c2ccc(OC)c(OC)c2)cc1 | 63* | -8 | -25 | 1 | 0.4 | 5
CCCCCn1c(CCNC(=O)c2cccs2)nc2ccccc21 | 92* | -4 | 1 | 0 | 0.1 | 96*
Cc1ccc2nc(SCC(=O)Nc3cc(C(F)(F)F)ccc3N3CCOCC3)[nH]c2c1 | 28 | 10 | -23 | 0.6 | 0.7 | 37
COC(=O)c1c(-c2ccccc2Cl)noc1/C=C/N(C)C | / | / | 1 | / | / | /
SMILES | CYP2C9 inhib | cytoskel mod | E-sel TNF inh | CYP2C19 activ | CYP2C9 activ | CYP2C19 inh
CC1CC(N(C(=O)c2ccco2)c2ccccc2)c2ccccc2N1C(=O)c1ccco1 (stereo not drawn) | 88* | 19 | 16 | 0.1 | 0.1 | 91*
O=C1C(Cl)=C(N2CCCCC2)C(=O)N1c1ccccc1Cl | 32 | -3 | -14 | 0.7 | 0.7 | 32
COc1ccc(CNC(=O)C(OC(=O)c2ccco2)c2ccc(OC)cc2)cc1 (stereo not drawn) | / | -2 | 7 | / | / | /
COc1ccc(C(=O)C(CN2CCOCC2)c2ccccc2)cc1 (stereo not drawn) | -1 | / | -24 | 0.4 | 1 | 56*
COc1cccc(-c2ccc(C#N)c(OC(=O)c3c(Cl)cccc3Cl)n2)c1 | 51* | / | -32 | 0.9 | 0.5 | 12
O=C(O)c1cccc(S(=O)(=O)Nc2ccc3oc(=O)sc3c2)c1 | 12 | / | -33 | 1 | 0.9 | 2
Cc1nnc2sc(SCc3ccc(Cl)cc3)nn2c1=O | / | / | 18 | / | / | /
COc1cccc(NS(=O)(=O)c2ccc(Br)s2)c1 | 84* | / | / | 0 | 0.2 | 100*
Cc1cc(C(=O)NC(C)c2ccc3c(c2)OCO3)cs1 (stereo not drawn) | 60* | 26 | -15 | 0.1 | 0.4 | 90*
c1ccc2[nH]c(N3CCOCC3)nc2c1 | -24 | / | -23 | 1.2 | 1.2 | -16
COc1ccc(CC(=O)Nc2c3c(nn2-c2cccc(Cl)c2)CS(=O)(=O)C3)cc1 | 28 | -10 | -12 | 0.6 | 0.7 | 38
Cc1cc(C)cc(NC(=O)N2CCCC2C(=O)Nc2ccc(-n3cnnn3)c(C)c2)c1 (stereo not drawn) | 10 | -3 | 12 | 0 | 0.9 | 96*
O=C(COC(=O)c1cncc(Br)c1)NCCC1=CCCCC1 | 72* | 8 | -9 | 0.1 | 0.3 | 88*
COc1ccc(NC(C)=O)cc1NC(C)C(=O)Nc1ccc(F)c(F)c1F (stereo not drawn) | 47 | -2 | -10 | 0.3 | 0.5 | 70*
CC1CCc2cc(F)ccc2N1C(=O)CSc1nnc2c(n1)[nH]c1ccc(F)cc12 (stereo not drawn) | 57* | -6 | -14 | 0.2 | 0.4 | 77*
N#Cc1nc(COc2ccc(-c3ccccc3)cc2)oc1NCCCN1CCOCC1 | 49 | 10 | 6 | 0.8 | 0.5 | 23
CCOC(=O)c1ccc2c(c1)nc(SCC(=O)N1CCCCC1)n2CC | 88* | 18 | -5 | 0.2 | 0.1 | 78*
Cc1ccc(S(=O)(=O)/C(C#N)=C/c2c(N3CC(C)OC(C)C3)nc3c(C)cccn3c2=O)cc1 (stereo not drawn) | 72* | -7 | 11 | 0.9 | 0.3 | 7
COCCNC(=O)CN(C(=O)CCC(=O)Nc1ccccn1)c1ccc(F)c(Cl)c1 | 18 | 20 | -15 | 0.7 | 0.8 | 30
COc1cc(S(=O)(=O)NCCCN2CCOCC2)ccc1-n1cnnn1 | / | / | 11 | / | / | /
O=C(c1ccc2c(c1)OCO2)N1CCCc2ccccc21 | 4 | 48 | 4 | 0.2 | 1 | 83*
Cc1nnc(NC(=O)CSc2nc3c(c(=O)n2CCc2ccccc2)SC(C)C3)s1 (stereo not drawn) | 8 | / | -15 | 1 | 0.9 | 1
O=C(OCC(=O)N1CCc2ccccc21)c1cccnc1 | 33 | -2 | / | 0.2 | 0.7 | 77*
Cc1ccc(-c2nc3ccccc3[nH]2)cc1NC(=S)NC(=O)c1ccccc1Br | 63* | 13 | / | 0.6 | 0.4 | 38
O=C(Nc1ccc(O)cc1C(=O)O)c1ccc2c(c1)C(=O)N(Cc1ccco1)C2=O | 60* | 4 | -28 | 1 | 0.4 | -2
SMILES | CYP2C9 inhib | cytoskel mod | E-sel TNF inh | CYP2C19 activ | CYP2C9 activ | CYP2C19 inh
CCn1c(SCC(=O)Nc2ccc(NC(=O)c3ccco3)cc2)nnc1-c1cccs1 | / | 19 | 2 | / | / | /
CCOC(=O)C(CSCC(=O)c1ccc(Cl)cc1)NC(=O)OC(C)(C)C (stereo not drawn) | 28 | 12 | 14 | 0.4 | 0.7 | 60*
N#Cc1cc(C(=O)c2cc(Br)ccc2O)cn(C2CC2)c1=O | 11 | -16 | / | 0.5 | 0.9 | 51*
Fc1ccccc1Cc1nnc2n1N=C(c1ccc(Cl)cc1)CS2 | 56* | -8 | -9 | 0.7 | 0.4 | 33
Cc1ccc(CNC(=O)CN(c2cccc([N+](=O)[O-])c2)S(=O)(=O)c2ccccc2)cc1 | / | / | -9 | / | / | /
CN(C)C(=C(C#N)C#N)N1CCN(c2ccc(Cl)c(Cl)c2)CC1 | 64* | / | -12 | 0.4 | 0.4 | 56*

High-throughput results deposited in PubChem by several laboratories.
